Compounds without any hit were thinned out: in the full panel of roughly 79,000, 15% have a hit. Activity calls are given as the source filed them. Cut-off read from the data, not from the text of the source: active = growth inhibition above about 70%; inactive = the rest.
Columns and labels:
[1] = NCI Yeast Anticancer Drug Screen. Data for the rad50 strain (AID 155);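 note: 0% = growth of vehicle-only cultures of the same strain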; settings: S. cerevisiae rad50 strain growth inhibition; at 50.0 µM; active compounds read high
Summary of the method: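 DNA repair mutant yeast, compound exposure, growth read-out; inhibition is taken relative to vehicle.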

[2] = NCI Yeast Anticancer Drug Screen. Data for the mec2-1 strain (AID 157); settings: S. cerevisiae mec2-1 strain, at 50.0 µM, active compounds read high
Summary of the method: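 Growth inhibition is read against vehicle-treated controls after compound exposure of the mec2-1 yeast strain, which is defective in DNA damage repair or cell cycle control.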

[3] = NCI Yeast Anticancer Drug Screen. Data for the sgs1 mgt1 strain (AID 161);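 note: 0% = growth of cultures given vehicle only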; settings: S. cerevisiae sgs1 mgt1 strain, at 50.0 µM, active compounds read high
Summary of the method: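 Percent growth inhibition was derived by comparing compound-exposed mutant yeast with vehicle-exposed cultures. The strain carries alterations in DNA damage repair.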

[4] = NCI Yeast Anticancer Drug Screen. Data for the cln2 rad14 strain (AID 165);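 note: 0% = growth equal to vehicle treated cultures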; settings: S. cerevisiae cln2 rad14 strain, at 50.0 µM, active compounds read high
Summary of the method: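 Growth inhibition, relative to vehicle-treated controls, is the read-out. The test organism is a yeast strain with defined genetic alterations, cln2 rad14.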

[5] = NCI Yeast Anticancer Drug Screen. Data for the bub3 strain (AID 167); settings: S. cerevisiae bub3 mutant strain, at 50.0 µM, active compounds read high
Summary of the method: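 In this screen, a yeast mutant lacking normal mitotic checkpoint function is challenged with compound. Relative growth versus vehicle gives the inhibition value.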

[6] = NCI Yeast Anticancer Drug Screen. Data for the mlh1 rad18 strain (AID 175); settings: S. cerevisiae mlh1 rad18 strain growth inhibition; at 50.0 µM; active compounds read high
Summary of the method: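 Cells of a genetically altered yeast strain, deficient in DNA damage repair, were treated with compound. Their growth was then compared with that of vehicle-treated cultures to give inhibition.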

Measured: growth inhibition

O=P(O)(O)SP(=O)(O)O.[Zn+2]
inactive: [1] -20.9% | [2] 9.55% | [3] -15.8% | [4] -8.7% | [5] -12.6% | [6] -1.35%

Cn1c2c(c3ccccc31)CCN1OCC=C[C@@H](C(=O)O)[C@@H]21
inactive: [1] -8.3% | [2] 3.15% | [3] -6.3% | [4] 5.55% | [5] 42.3% | [6] -8.85%

CC(C)N([PH2+]N(C(C)C)C(C)C)C(C)C.[C-]#[O+].[C-]#[O+].[C-]#[O+].[C-]#[O+].[C-]#[O+].[Mo]
inactive: [1] 9.4% | [2] 15.9% | [3] -2.2% | [4] 17.1% | [5] 6.35% | [6] -1.35%

COC1OOC(OC)c2ccccc2-c2ccccc21 (configuration not stated)
inactive: [1] -15.3% | [2] -9.7% | [3] 4.1% | [4] -14.1% | [5] 15.5% | [6] 4.15%

O=[As]c1ccc(C(=O)Cl)cc1 (configuration not stated)
inactive: [1] -2.3% | [2] -16.4% | [3] -20.1% | [4] 2.15% | [5] -25.3% | [6] 0.45%

CN1CCC2(CC1)C(C#N)C(=O)NC(=O)C2C#N (configuration not stated)
inactive: [1] 19.8% | [2] 3% | [3] 11.7% | [4] 22.9% | [5] 9.05% | [6] 7.75%

O=C(Cl)c1ccc[nH]1
inactive: [1] -0.95% | [2] -13.9% | [3] -13.7% | [4] 21.1% | [5] -25.6% | [6] -0.15%

O=c1n(CC2CS2)c2ccccc2n1CC1CS1 (configuration not stated)
inactive: [1] 42% | [2] -0.6% | [3] 4.9% | [4] -30.4% | [5] -11.1% | [6] -5.3%

N#CCc1ccccc1CC#N
inactive: [1] 20.8% | [2] -0.65% | [3] 2.5% | [4] -19.7% | [5] 3.9% | [6] 18.2%

COc1ccc2c3c1OC1C(O)C=CC4C(C2)N(N=O)CCC341 (configuration not stated)
inactive: [1] -3.2% | [2] 9.6% | [3] -4.2% | [4] 11.5% | [5] 5.25% | [6] 21.7%

COc1cccc(C2CC(=O)c3cccn32)c1 (configuration not stated)
inactive: [1] 11.3% | [2] 1.65% | [3] -4.7% | [4] 21.3% | [5] -5.25% | [6] -17.2%

CC(C)CC(C)(C)COP(=S)(OCC(C)(C)CC(C)C)OCC(C)(C)CC(C)C
inactive: [1] 13.6% | [2] -15% | [3] 0.8% | [4] -37% | [5] -8.75% | [6] 10.6%

CCC(=O)OC1(c2ccccc2)CCN(CCC(O)c2ccccc2)CC1C (configuration not stated)
inactive: [1] -14.9% | [2] -1.45% | [3] 1.45% | [4] -34.9% | [5] 1.1% | [6] 6.2%

O=C(CCc1ccccc1)Nc1ccc(Cl)cc1C(=O)c1ccccc1
inactive: [1] -0.85% | [2] 20.2% | [3] 24.4% | [4] -26.2% | [5] 54.1% | [6] 28.6%

C1=CC2CCC1C2
inactive: [1] 15.5% | [2] 3.75% | [3] -7.1% | [4] -52% | [5] -5.65% | [6] 7.85%

CN1CN(c2ccccc2)C2(CCN(CCCCCCF)CC2)C1=O
inactive: [1] -5.55% | [2] -15.9% | [3] -19.4% | [4] -0.15% | [5] -5.95% | [6] 16.4%

CC(C)OP(=S)(Oc1ccc(Cl)cc1Cl)OC(C)C
inactive: [1] 20.9% | [2] -11.7% | [3] 31.9% | [4] 8.8% | [5] 21.2% | [6] 8%

CCOP(=O)(CC(=O)C1CC1)OCC
inactive: [1] -28.8% | [2] -20.5% | [3] -26.2% | [4] -21.9% | [5] -20.9% | [6] -43.1%

O=[As](O)(O)CC(Br)CBr (configuration not stated)
inactive: [1] 5.5% | [2] 12% | [3] 5.95% | [4] -7.3% | [5] 41.1% | [6] -3.4%

Cc1cc(C)[c]([Hg][Cl])c(C)c1
active: [1] 98.5% | [2] 98.7% | [3] 98.7% | [4] 96.2% | [5] 98.7% | [6] 97.8%

C=C1C(=O)OC2CC3(C)OC3C3OC3C3=CC(OC3=O)C12 (configuration not stated)
inactive: [1] 18.9% | [2] 34.7% | [3] 57.1% | [4] 29.6% | [5] 41.4% | [6] 38.1%

ClCCN(CCCl)c1ccc(C=Nc2ccccc2)cc1
inactive: [1] 34.5% | [2] 21.1% | [3] 59.6% | [4] 12.2% | [5] 2% | [6] 28.6%

NNC(=O)Nc1ccc([N+](=O)[O-])cc1[N+](=O)[O-]
inactive: [1] 63.8% | [2] 0% | [3] 34.7% | [4] 20.2% | [5] 38.4% | [6] 20.5%

CC([Se])=Nc1ccc(Br)cc1
inactive: [1] 21.6% | [2] 0.8% | [3] -0.2% | [4] -8.9% | [5] -1.45% | [6] 9.1%

CC(C)C(O)(C(=O)OCC1=CC[N+]2([O-])CCC(O)C12)C(C)O (configuration not stated)
inactive: [1] -16.9% | [2] -29.7% | [3] -9.7% | [4] 4% | [5] -7.45% | [6] -7.3%

COc1cc(C2c3cc4c(cc3OC(C)(O)C2C(C)=O)OCO4)cc(OC)c1OC (configuration not stated)
inactive: [1] -10.2% | [2] -0.15% | [3] 3.9% | [4] -18.6% | [5] -1.1% | [6] -7.45%

COc1ccc(N)cc1N
inactive: [1] 6.8% | [2] 18.1% | [3] 5.5% | [4] -42.4% | [5] 25.5% | [6] 11.1%

CC(Cc1ccc(O)cc1)NCC(O)c1cc(O)cc(O)c1 (configuration not stated)
inactive: [1] 9.65% | [2] 13.2% | [3] 6.95% | [4] -8.45% | [5] 16.4% | [6] 6.55%

CC(Cl)CN1CCN(CC(C)Cl)CC1 (configuration not stated)
inactive: [1] 2.95% | [2] -16.7% | [3] 34.4% | [4] 4.4% | [5] 31.9% | [6] -10.3%

Cc1nc2cccc(F)c2c(=O)n1-c1nnc(C(F)(F)F)s1
inactive: [1] 16.9% | [2] 8.8% | [3] 16.5% | [4] 10.8% | [5] -6.4% | [6] 15.5%

[CH3][Sb]([CH3])([CH3])([I])[I]
inactive: [1] 20.4% | [2] -14.1% | [3] 0.15% | [4] -12.7% | [5] -0.2% | [6] 1.25%

CC1CN1P(=O)(N1CCCC1)N1CC1C (configuration not stated)
inactive: [1] 5.25% | [2] 15.1% | [3] -20.3% | [4] 6.5% | [5] -1.5% | [6] 13.4%

O=c1[nH]cc([N+](=O)[O-])cc1[N+](=O)[O-]
inactive: [1] 1.5% | [2] -16.6% | [3] -2.25% | [4] 22.7% | [5] -15.6% | [6] 0.5%

O=C1CCCCC1CN1CCCCC1 (configuration not stated)
inactive: [1] 4.8% | [2] -3.2% | [3] -2.45% | [4] -3.25% | [5] 3.45% | [6] 1.25%

COC(=O)C1=CO[C@@H](C)[C@@H]2CN3CCc4c([nH]c5cc(OC)ccc45)[C@@H]3C[C@H]12
inactive: [1] -0.2% | [2] -28.9% | [3] -11.1% | [4] -2.9% | [5] -27% | [6] -19.2%

CC1CS1 (configuration not stated)
inactive: [1] -5.7% | [2] 4.8% | [3] -10.1% | [4] 2.9% | [5] 12.2% | [6] -11.1%

Nc1cccc2c1Cc1cc([N+](=O)[O-])ccc1-2
inactive: [1] 8.1% | [2] -37.2% | [3] 17.6% | [4] -14.4% | [5] 3.6% | [6] -1.4%

CCC1(/C=C/C(C)C)C(=O)NC(=S)NC1=O
inactive: [1] -0.75% | [2] 4.55% | [3] -0.8% | [4] 0.85% | [5] 0.05% | [6] 2.8%

C=COC(N)=O
inactive: [1] 0.8% | [2] -2.7% | [3] 5.05% | [4] -0.9% | [5] 0.05% | [6] -8.15%

NC(N)=Nc1nn[nH]n1
inactive: [1] 3.25% | [2] -8.25% | [3] -13.7% | [4] -0.85% | [5] 0.35% | [6] -5.6%

CCC1(C(C)=O)CN2CCc3cc(OC)c(OC)cc3C2N2CCc3ccc(OC)c(OC)c3C21 (configuration not stated)
active: [1] 96.9% | [2] 97.8% | [3] 97.7% | [4] 96.7% | [5] 98.5% | [6] 98%

CC(CCl)N1CCCCCC1 (configuration not stated)
inactive: [1] -14.3% | [2] -16.8% | [3] 8% | [4] -20.8% | [5] 5.3% | [6] -6.8%

Source: PubChem BioAssay (NCI)
